Data as given in PubChem BioAssay.
Active and inactive are the calls of the source.

What was measured:
[1] = binders of probe aFSTL3 on microarray, primary screen, stem cell growth factor project, biochemical, small-molecule microarray, fluorescence 635/667 (AID 1064); settings: higher = more signal;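 further: measures binding of the biotinylated anti-FSTL3 antibody to printed compounds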
[2] = binders from COS7 lysate, DM2A8 probe, primary screen, torsin A project, cell lysate, small-molecule microarray, fluorescence 635/667 (AID 1065); settings: higher = more signal, COS7 lysate expressing mutant human TOR1A
[3] = binders of probe aFGF2 on microarray, primary screen, stem cell growth factor project, biochemical, small-molecule microarray, fluorescence 635/667 (AID 1067); settings: higher = more signal;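 further: measures binding of biotinylated aFGF2 protein to printed compounds on slides; z-score merges feature fluorescence and signal-to-noise across triplicate slides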
[4] = binders of probe aFGF10 on microarray, primary screen, stem cell growth factor project, biochemical, small-molecule microarray, fluorescence 635/667 (AID 1071); settings: higher = more signal;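 further: score merges 667 nm spot intensity and signal to noise from triplicate slides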
[5] = biological target: Neurogenic locus notch homolog protein 2 (Homo sapiens) (UniProt Q04721); test: Notch2 binders on small-molecule microarrays, primary screen, biochemical, small-molecule microarray, 635 nm fluorescence, stem cell growth factors (AID 1073); settings: Notch2 binding, higher = more signal
[6] = biological target: Pro-neuregulin-1, membrane-bound isoform (Homo sapiens) (UniProt Q02297); test: NRG1 binders on small-molecule microarrays, primary screen, psychiatric disease protein project, biochemical, small-molecule microarray, fluorescence 635/667 (AID 1075); settings: NRG1 binding, 635 nm fluorescence, higher = more signal;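 further: score combines 667 nm spot fluorescence with signal to noise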
[7] = test system: Neuregulin-1 EGF-like domain; test: binders of neuregulin-1 EGF-like domain, primary screen, biochemical, small-molecule microarray, 635 nm fluorescence (AID 1081); settings: small-molecule microarray binding, higher = more signal;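 further: binding of the protein to compounds printed on small-molecule microarray slides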
[8] = FRG1 promoter luciferase signal modulators, primary screen, FRG1 inhibition for FSHD, cell-based, C2C12 myotubes, firefly/Renilla luciferase, luminescence (AID 1084); settings: higher = more signal, called active from +8 up or from −8 down
[9] = binders of probe aFST on microarray, primary screen, stem cell growth factor project, biochemical, small-molecule microarray, fluorescence 635/667 (AID 1086); settings: higher = more signal;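 further: score merges 667 nm fluorescence with signal-to-noise of each printed compound spot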
[10] = binders of probe aHhip on microarray, primary screen, stem cell growth factor project, biochemical, small-molecule microarray, fluorescence 635/667 (AID 1087); settings: higher = more signal;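 further: score merges spot fluorescence at 667nm with spot signal to noise ratio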
[11] = test system: PRMT1 (protein arginine N-methyltransferase 1); test: PRMT1 binders on small-molecule microarrays, primary screen, biochemical, small-molecule microarray, 635 nm fluorescence (AID 1088); settings: small-molecule microarray binding, higher = more signal;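 further: binding of Prmt1 protein to compounds spotted on small-molecule microarray slides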
[12] = yeast growth modulation, basal conditions, primary screen, YJM789 clinical isolate, OD600, 24 h (AID 1089);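 further: growth of clinical yeast isolate S. cerevisiae YJM 789 seeded 1000 cells per well; test concentration not given here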; settings: S. cerevisiae YJM789 growth, higher = more signal, called active from +8 up or from −8 down
[13] = fission yeast growth modulation, primary screen, strain 972, OD600, 24 h, no modulator (AID 1090);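 further: basal condition with compound alone and no growth modifier present; test concentration not given here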; settings: S. pombe 972 growth, higher = more signal, called active from +8 up or from −8 down
[14] = S. cerevisiae growth modulation with rapamycin, primary screen, strain BY4716, OD600, 96 h (AID 1091); settings: higher = more signal, called active from +8 up or from −8 down; further: test concentration not given here
[15] = biological target: Torsin-1A-interacting protein 2 (Homo sapiens) (UniProt Q8NFQ8); test: LULL1 binders on small-molecule microarray, primary screen, cell lysate, human LULL1 lysate, 635/667 nm fluorescence (AID 1092); settings: hLULL1 lysate binding, 635 nm fluorescence, higher = more signal;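 further: probe is lysate of COS7 cells overexpressing human LULL1; score merges per-feature 667 nm fluorescence with signal-to-noise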
[16] = E. coli growth modulation, two-sided OD650, primary screen, E. coli filamentation project, strain DRC41, 24 h (AID 1093); settings: OD650, 24 h, higher = more signal, called active from +8 up or from −8 down;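 further: MC1000 strain lacking acrAB efflux and sulA so SOS filamentation is blocked; test concentration not given here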
[17] = small-molecule microarray binders of probe aLefty2, primary screen, biochemical, biotinylated probe, 635/667 nm fluorescence (AID 1094); settings: higher = more signal;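 further: score merges spot fluorescence near 667 nm with spot signal-to-noise ratio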
[18] = test system: Noggin (protein binding on small-molecule microarray); test: Noggin binders on small-molecule microarray, primary screen, biochemical, 635/667 nm fluorescence (AID 1095); settings: 635 nm fluorescence, higher = more signal;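 further: score merges 667 nm feature fluorescence with signal to noise over triplicate slides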
[19] = biological target: Neurogenic locus notch homolog protein 3 (Homo sapiens) (UniProt Q9UM47); test: NOTCH3 binders on small-molecule microarray, primary screen, biochemical, 635/667 nm fluorescence (AID 1096); settings: NOTCH3 binding, 635 nm fluorescence, higher = more signal
[20] = small-molecule microarray binders of probe aEGFR, primary screen, biochemical, biotinylated probe, 635/667 nm fluorescence (AID 1097); settings: higher = more signal;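 further: probe is a biotinylated anti-EGFR antibody binding compounds printed on slides; score combines fluorescence near 667 nm and signal to noise of each spot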

Chain of Neurogenic locus notch homolog protein 2 (Homo sapiens) (Q04721 whole entry, looked up, canonical isoform): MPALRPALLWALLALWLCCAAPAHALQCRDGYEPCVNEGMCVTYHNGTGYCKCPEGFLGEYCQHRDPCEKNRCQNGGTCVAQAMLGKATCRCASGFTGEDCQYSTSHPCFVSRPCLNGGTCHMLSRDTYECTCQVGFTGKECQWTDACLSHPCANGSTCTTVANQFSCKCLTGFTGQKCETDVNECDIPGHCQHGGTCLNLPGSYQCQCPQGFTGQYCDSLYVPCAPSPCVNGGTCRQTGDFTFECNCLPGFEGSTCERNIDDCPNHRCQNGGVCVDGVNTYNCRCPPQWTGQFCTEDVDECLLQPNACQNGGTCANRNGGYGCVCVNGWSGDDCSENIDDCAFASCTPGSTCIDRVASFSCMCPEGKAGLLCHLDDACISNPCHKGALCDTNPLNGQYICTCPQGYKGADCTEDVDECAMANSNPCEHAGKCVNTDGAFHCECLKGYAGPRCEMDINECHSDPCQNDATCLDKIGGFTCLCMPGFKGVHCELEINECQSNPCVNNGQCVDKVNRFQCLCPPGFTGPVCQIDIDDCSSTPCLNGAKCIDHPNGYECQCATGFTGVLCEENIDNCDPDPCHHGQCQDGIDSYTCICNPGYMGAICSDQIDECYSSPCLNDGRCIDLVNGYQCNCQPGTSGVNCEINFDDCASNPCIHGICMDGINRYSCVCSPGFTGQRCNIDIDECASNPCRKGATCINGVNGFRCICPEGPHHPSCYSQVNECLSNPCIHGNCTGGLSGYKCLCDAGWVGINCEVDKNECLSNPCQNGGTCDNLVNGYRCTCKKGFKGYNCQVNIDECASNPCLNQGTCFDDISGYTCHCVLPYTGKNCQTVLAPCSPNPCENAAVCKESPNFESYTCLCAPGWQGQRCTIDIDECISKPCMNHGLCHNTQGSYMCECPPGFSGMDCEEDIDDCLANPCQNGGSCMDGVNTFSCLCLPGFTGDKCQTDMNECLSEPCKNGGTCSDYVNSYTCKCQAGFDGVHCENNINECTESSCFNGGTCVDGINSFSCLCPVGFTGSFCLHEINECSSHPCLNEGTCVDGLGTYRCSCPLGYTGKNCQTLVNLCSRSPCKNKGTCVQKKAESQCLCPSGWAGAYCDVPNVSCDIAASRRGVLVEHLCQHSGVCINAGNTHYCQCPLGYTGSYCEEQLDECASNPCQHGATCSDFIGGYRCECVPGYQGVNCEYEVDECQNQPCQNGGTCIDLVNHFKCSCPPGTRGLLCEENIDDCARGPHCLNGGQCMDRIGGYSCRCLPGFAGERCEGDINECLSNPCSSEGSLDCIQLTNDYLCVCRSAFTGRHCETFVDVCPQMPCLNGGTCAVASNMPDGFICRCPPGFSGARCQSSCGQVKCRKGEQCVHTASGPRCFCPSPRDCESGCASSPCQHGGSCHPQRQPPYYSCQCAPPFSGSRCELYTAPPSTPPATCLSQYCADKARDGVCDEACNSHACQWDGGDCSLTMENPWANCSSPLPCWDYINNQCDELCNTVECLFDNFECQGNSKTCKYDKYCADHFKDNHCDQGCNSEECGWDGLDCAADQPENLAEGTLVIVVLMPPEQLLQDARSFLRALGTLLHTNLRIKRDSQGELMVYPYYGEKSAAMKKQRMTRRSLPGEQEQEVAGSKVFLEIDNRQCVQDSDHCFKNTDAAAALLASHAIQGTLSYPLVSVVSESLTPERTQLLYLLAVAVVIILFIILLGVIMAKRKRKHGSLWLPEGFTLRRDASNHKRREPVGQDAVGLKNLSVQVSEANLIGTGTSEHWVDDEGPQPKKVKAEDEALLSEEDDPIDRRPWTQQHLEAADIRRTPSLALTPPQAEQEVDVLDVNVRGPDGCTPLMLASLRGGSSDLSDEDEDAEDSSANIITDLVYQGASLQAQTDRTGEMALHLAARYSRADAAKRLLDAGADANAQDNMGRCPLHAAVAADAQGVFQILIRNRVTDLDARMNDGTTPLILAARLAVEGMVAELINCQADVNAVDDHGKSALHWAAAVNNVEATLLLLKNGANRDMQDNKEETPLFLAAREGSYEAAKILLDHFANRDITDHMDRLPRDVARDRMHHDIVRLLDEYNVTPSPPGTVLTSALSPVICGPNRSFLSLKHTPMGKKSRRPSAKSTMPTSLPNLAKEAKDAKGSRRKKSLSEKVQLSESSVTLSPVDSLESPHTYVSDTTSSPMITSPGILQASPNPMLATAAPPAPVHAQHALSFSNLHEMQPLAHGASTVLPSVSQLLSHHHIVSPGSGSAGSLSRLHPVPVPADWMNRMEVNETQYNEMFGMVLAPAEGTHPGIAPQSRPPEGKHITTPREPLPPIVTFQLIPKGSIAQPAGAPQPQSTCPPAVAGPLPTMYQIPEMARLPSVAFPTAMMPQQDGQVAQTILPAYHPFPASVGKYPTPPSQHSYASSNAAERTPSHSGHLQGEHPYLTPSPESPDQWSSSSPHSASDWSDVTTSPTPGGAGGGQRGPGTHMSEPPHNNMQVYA
Chain of Pro-neuregulin-1, membrane-bound isoform (Homo sapiens) (Q02297 whole entry, looked up, the tested form may be a part, canonical isoform): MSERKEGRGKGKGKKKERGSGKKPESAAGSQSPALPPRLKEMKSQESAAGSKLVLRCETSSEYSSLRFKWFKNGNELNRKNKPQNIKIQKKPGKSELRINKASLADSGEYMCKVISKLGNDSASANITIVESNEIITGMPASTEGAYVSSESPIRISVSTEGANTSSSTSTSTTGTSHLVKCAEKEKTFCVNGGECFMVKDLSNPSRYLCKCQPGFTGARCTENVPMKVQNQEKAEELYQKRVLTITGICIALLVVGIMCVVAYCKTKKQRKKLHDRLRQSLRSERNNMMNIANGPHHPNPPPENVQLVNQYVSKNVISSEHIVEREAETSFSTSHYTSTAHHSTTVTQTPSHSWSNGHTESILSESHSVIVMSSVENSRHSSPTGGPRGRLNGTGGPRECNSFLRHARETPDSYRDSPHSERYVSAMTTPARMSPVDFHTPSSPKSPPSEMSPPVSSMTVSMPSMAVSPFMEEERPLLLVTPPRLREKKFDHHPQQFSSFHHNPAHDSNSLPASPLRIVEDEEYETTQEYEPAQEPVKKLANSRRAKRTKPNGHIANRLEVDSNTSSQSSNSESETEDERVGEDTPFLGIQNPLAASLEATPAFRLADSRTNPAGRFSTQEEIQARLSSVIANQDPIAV
Chain of Torsin-1A-interacting protein 2 (Homo sapiens) (Q8NFQ8 whole entry, looked up): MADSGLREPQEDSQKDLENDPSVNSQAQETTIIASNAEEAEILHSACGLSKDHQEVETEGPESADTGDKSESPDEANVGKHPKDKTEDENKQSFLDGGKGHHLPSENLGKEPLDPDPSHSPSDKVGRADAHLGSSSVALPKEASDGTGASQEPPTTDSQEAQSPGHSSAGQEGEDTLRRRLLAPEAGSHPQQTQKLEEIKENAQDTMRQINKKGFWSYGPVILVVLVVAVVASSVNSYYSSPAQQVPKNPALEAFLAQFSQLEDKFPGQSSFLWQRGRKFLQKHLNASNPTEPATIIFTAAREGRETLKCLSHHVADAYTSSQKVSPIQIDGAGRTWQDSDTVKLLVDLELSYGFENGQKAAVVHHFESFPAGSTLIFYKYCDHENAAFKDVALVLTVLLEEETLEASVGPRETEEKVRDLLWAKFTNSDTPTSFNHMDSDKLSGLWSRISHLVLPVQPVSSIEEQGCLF

SMILES: COc1ccc(COC(=O)NN=C2C[C@@H](O)[C@@H](O)[C@@H]3[C@@H]4C(=O)N(Cc5ccccc5)C(=O)[C@@H]4CC[C@H]23)cc1
- composite z-score [1]: 1.51
- composite z-score [2]: 0.111
- composite z-score [3]: -0.0574
- composite z-score [4]: 0.009
- composite z-score [5]: -0.234
- composite z-score [6]: -0.318
- composite z-score [7]: -0.411
- z-score [8]: 0.319 (inactive)
- composite z-score [9]: 1.39
- composite z-score [10]: -0.284
- composite z-score [11]: 0.413
- z-score [12]: -0.457 (inactive)
- z-score [13]: -0.619 (inactive)
- z-score [14]: -1.17 (inactive)
- composite z-score [15]: 0.739
- z-score [16]: -0.289 (inactive)
- composite z-score [17]: 0.287
- composite z-score [18]: -1.24
- composite z-score [19]: -0.0524
- composite z-score [20]: -0.13

SMILES: CCOC(=O)NN=C1C[C@@H](O)[C@@H](O)[C@@H]2[C@@H]3C(=O)N(Cc4ccc5c(c4)OCO5)C(=O)[C@@H]3CC[C@H]12
- composite z-score [1]: -0.428
- composite z-score [2]: 0.0687
- composite z-score [3]: -0.113
- composite z-score [4]: -0.388
- composite z-score [5]: -0.434
- composite z-score [6]: 0.279
- composite z-score [7]: 0.678
- z-score [8]: 0.855 (inactive)
- composite z-score [9]: 0.625
- composite z-score [10]: -0.0645
- composite z-score [11]: 0.667
- z-score [12]: -0.126 (inactive)
- z-score [13]: 0.119 (inactive)
- z-score [14]: -0.6 (inactive)
- composite z-score [15]: 2.31
- z-score [16]: 0.203 (inactive)
- composite z-score [17]: -0.289
- composite z-score [18]: 0.303
- composite z-score [19]: -0.578
- composite z-score [20]: -0.0978

SMILES: COC(=O)[C@H]1O[C@@H](c2c(OC)c(OC)c(C)c(OC)c2OC)[C@H](C)[C@@H](O)[C@H]1C
- composite z-score [1]: -0.341
- composite z-score [2]: 0.499
- composite z-score [3]: 0.0066
- composite z-score [4]: 0.915
- composite z-score [5]: 1.06
- composite z-score [6]: 0.368
- composite z-score [7]: 0.741
- z-score [8]: -0.204 (inactive)
- composite z-score [9]: 0.224
- composite z-score [10]: -0.0965
- composite z-score [11]: 1.03
- z-score [12]: 0.234 (inactive)
- z-score [13]: 0.346 (inactive)
- z-score [14]: -0.438 (inactive)
- composite z-score [15]: 0.964
- z-score [16]: 0.196 (inactive)
- composite z-score [17]: -0.0131
- composite z-score [18]: 0.585
- composite z-score [19]: 1.1
- composite z-score [20]: 0.0821

SMILES: O=C1OCCC=C1C(O)CCc1ccccc1 (stereo not given)
- composite z-score [1]: -0.209
- composite z-score [2]: 0.652
- composite z-score [3]: -0.0885
- composite z-score [4]: 0.37
- composite z-score [5]: 0.327
- composite z-score [6]: -0.192
- composite z-score [7]: 0.375
- z-score [8]: 0.667 (inactive)
- composite z-score [9]: 0.285
- composite z-score [10]: -0.0645
- composite z-score [11]: -1.06
- z-score [12]: -0.857 (inactive)
- z-score [13]: -0.113 (inactive)
- z-score [14]: -0.665 (inactive)
- composite z-score [15]: -0.119
- z-score [16]: 0.353 (inactive)
- composite z-score [17]: -0.0324
- composite z-score [18]: 0.433
- composite z-score [19]: 0.67
- composite z-score [20]: 0.0009

SMILES: C#CCCCON=C1C[C@@H](O)[C@@H](O)[C@@H]2[C@@H]3C(=O)N(c4ccc(F)cc4F)C(=O)[C@@H]3CC[C@@H]12
- composite z-score [1]: -0.398
- composite z-score [2]: 1.69
- composite z-score [3]: -0.138
- composite z-score [4]: 0.103
- composite z-score [5]: 0.329
- composite z-score [6]: 0.0095
- composite z-score [7]: -0.114
- z-score [8]: -0.236 (inactive)
- composite z-score [9]: 0.0638
- composite z-score [10]: 0.235
- composite z-score [11]: 0.108
- z-score [12]: -0.326 (inactive)
- z-score [13]: -0.117 (inactive)
- z-score [14]: -1.3 (inactive)
- composite z-score [15]: -0.261
- z-score [16]: 0.336 (inactive)
- composite z-score [17]: -0.124
- composite z-score [18]: 0.561
- composite z-score [19]: 0.0521
- composite z-score [20]: -0.112

SMILES: C#CCCCON=C1C[C@@H](O)[C@@H](O)[C@@H]2[C@@H]3C(=O)N(C(C)(C)C)C(=O)[C@@H]3CC[C@H]12
- composite z-score [1]: 1.86
- composite z-score [2]: 1.01
- composite z-score [3]: -0.0245
- composite z-score [4]: -0.104
- composite z-score [5]: 0.162
- composite z-score [6]: -0.431
- composite z-score [7]: -0.58
- z-score [8]: -0.247 (inactive)
- composite z-score [9]: 0.774
- composite z-score [10]: -0.122
- composite z-score [11]: -0.872
- z-score [12]: -0.234 (inactive)
- z-score [13]: -0.401 (inactive)
- z-score [14]: -0.0894 (inactive)
- composite z-score [15]: -0.0077
- z-score [16]: 0.216 (inactive)
- composite z-score [17]: 0.599
- composite z-score [18]: -0.532
- composite z-score [19]: -0.326
- composite z-score [20]: 0.113

SMILES: CCCCc1nc2c(c3c1C[C@H](C)OC3)CN(CCOc1ccccc1)CC2
- composite z-score [1]: -0.43
- composite z-score [2]: 0.575
- composite z-score [3]: -0.149
- composite z-score [4]: 0.414
- composite z-score [5]: 0.882
- composite z-score [6]: 0.363
- composite z-score [7]: 0.881
- z-score [8]: -1.55 (inactive)
- composite z-score [9]: 0.192
- composite z-score [10]: 0.213
- composite z-score [11]: 1.44
- z-score [12]: -2.26 (inactive)
- z-score [13]: -4.02 (inactive)
- z-score [14]: 0.574 (inactive)
- composite z-score [15]: 1.62
- z-score [16]: 0.976 (inactive)
- composite z-score [17]: -0.005
- composite z-score [18]: 0.339
- composite z-score [19]: 0.732
- composite z-score [20]: 0.219

SMILES: CCOC(=O)CCN1C(=O)[C@H]2[C@H]3[C@H](O)[C@H](O)CC(=NOCC(C)C)[C@H]3CC[C@H]2C1=O
- composite z-score [1]: 0.185
- composite z-score [2]: 0.0849
- composite z-score [3]: -0.0232
- composite z-score [4]: 0.125
- composite z-score [5]: -0.131
- composite z-score [6]: -0.312
- composite z-score [7]: 0.176
- z-score [8]: 0.813 (inactive)
- composite z-score [9]: 0.349
- composite z-score [10]: -0.264
- composite z-score [11]: -0.309
- z-score [12]: 0.199 (inactive)
- z-score [13]: 0.307 (inactive)
- z-score [14]: 0.0797 (inactive)
- composite z-score [15]: 0.22
- z-score [16]: 0.251 (inactive)
- composite z-score [17]: 0.096
- composite z-score [18]: 0.109
- composite z-score [19]: -0.0186
- composite z-score [20]: -0.15

SMILES: COc1ccc(C#C[C@@H]2C=C[C@H](OC(C)=O)[C@@H](COC(C)=O)O2)cc1
- composite z-score [1]: -0.068
- composite z-score [2]: 0.101
- composite z-score [3]: -0.0769
- composite z-score [4]: 0.288
- composite z-score [5]: 0.395
- composite z-score [6]: 0.198
- composite z-score [7]: -0.0975
- z-score [8]: 0.742 (inactive)
- composite z-score [9]: -0.0985
- composite z-score [10]: -0.191
- composite z-score [11]: 0.474
- z-score [12]: -0.551 (inactive)
- z-score [13]: -2.35 (inactive)
- z-score [14]: -0.451 (inactive)
- composite z-score [15]: 0.387
- z-score [16]: 1.04 (inactive)
- composite z-score [17]: 0.0164
- composite z-score [18]: 0.622
- composite z-score [19]: 0.493
- composite z-score [20]: -0.122

SMILES: CCCNC(=O)OC[C@H]1O[C@H](CCON=C(C)CCN2CCCc3nc(C)c(C)cc32)C=C[C@@H]1Oc1ccc(OC)cc1
- composite z-score [1]: -0.0324
- composite z-score [2]: -0.0773
- composite z-score [3]: -0.0611
- composite z-score [4]: 0.552
- composite z-score [5]: 0.661
- composite z-score [6]: 0.639
- composite z-score [7]: 0.685
- z-score [8]: -0.46 (inactive)
- composite z-score [9]: 0.504
- composite z-score [10]: -0.0994
- composite z-score [11]: 1.55
- z-score [12]: -0.663 (inactive)
- z-score [13]: -0.604 (inactive)
- z-score [14]: -0.0042 (inactive)
- composite z-score [15]: 2.38
- z-score [16]: 1.05 (inactive)
- composite z-score [17]: 0.0408
- composite z-score [18]: 0.634
- composite z-score [19]: 0.991
- composite z-score [20]: 0.101
